This is a sample that favours compounds with a hit; in the whole collection about 3.8% have one here.
PrP UTR inh – inhibition of PrP 5' UTR reporter expression; cell-based PrP 5' UTR mRNA reporter, plate reader; inhibition, % (test concentration not listed); 340,000 compounds, 0.35% hits; AID 488862, 2010; in the data active = inhibition above about 52%; also: 0 = median of the neutral control wells
GDH-TPI counter-1 – GDH-TPI coupling enzyme inhibitors, primary screen, artefact control for M. tuberculosis FBA inhibitor project, biochemical, absorbance, full deck; 360,000 compounds, 1.2% hits; inhibition, % at 4.8 µM; GDH-TPI coupled enzyme counterscreen, NADH absorbance; in the data active = inhibition above about 30%;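 also: 0% = DMSO wells and 100% = wells lacking the enzyme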
Yp Topo-I inh – Yersinia pestis topoisomerase I inhibitors, primary screen, biochemical, cleavage product accumulation, plate reader, single point; DNA topoisomerase I (Yersinia pestis CO92); Y. pestis Topo-I cleavage product accumulation; activity, % at 10 µM; 360,000 compounds, 0.064% hits; AID 504884, 2011; in the data active = activity above about 50%, passing the limit was not always enough
PrPC surface inh – inhibitors of human cell surface prion protein PrPC, primary screen, cell-based, TR-FRET; Major prion protein (Homo sapiens), P04156; TR-FRET read-out; inhibition, % at 13.8 µM; 370,000 compounds, 0.43% hits; AID 720596, 2013; in the data active = inhibition above about 24%; also: 0% = median of the test wells and 100% = reference compound wells
FBA Mtb inh – Mtb FBA enzyme inhibitors, primary screen, biochemical, fluorescence, strain H37Rv; Fructose-bisphosphate aldolase (Mycobacterium tuberculosis (strain ATCC 25618 / H37Rv)), …; purified M. tuberculosis FBA, fluorescence read-out; inhibition, % at 1 µM; 360,000 compounds, 2.3% hits; AID 588726, 2011;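 also: 0% = vehicle and 100% = reference inhibitor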
Target sequence (P9WQA3 whole entry, looked up): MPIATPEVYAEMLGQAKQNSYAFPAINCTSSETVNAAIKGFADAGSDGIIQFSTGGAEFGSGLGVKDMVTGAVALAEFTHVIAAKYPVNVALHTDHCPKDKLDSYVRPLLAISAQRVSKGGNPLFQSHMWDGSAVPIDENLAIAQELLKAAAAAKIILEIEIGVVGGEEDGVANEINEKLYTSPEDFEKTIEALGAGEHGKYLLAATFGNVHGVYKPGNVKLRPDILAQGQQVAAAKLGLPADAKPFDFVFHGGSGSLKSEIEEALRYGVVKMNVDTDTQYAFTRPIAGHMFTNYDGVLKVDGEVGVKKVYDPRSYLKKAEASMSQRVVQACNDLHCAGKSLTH
Mtb hypoxia rep – PubChem AID 1159583; fluorescence inhibition, % (test concentration not listed); M. tuberculosis hypoxia-regulated fluorescent reporter, fluorescence; 300,000 compounds, 0.1% hits; in the data active = fluorescence inhibition mostly above about 23%, no sharp cut-off; inactive = mostly below about 17%
Mtb FBA confirm – M. tuberculosis aldolase blockers, biochemical, fluorescence, strain H37Rv, confirmation. shares compounds with FBA Mtb inh. purified M. tuberculosis FBA, fluorescence read-out. inhibition, % at 1 µM. 5,600 compounds, 78% hits. AID 651616, 2012;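 also: 0% = vehicle wells and 100% = reference inhibitor wells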
GDH-TPI counter-2 – GDH-TPI coupling enzyme inhibitors, artefact control for M. tuberculosis FBA inhibitor project, biochemical, fluorescence, high throughput; shares compounds with FBA Mtb inh; GDH-TPI coupled enzyme counterscreen; inhibition, % at 1 µM; 5,600 compounds, 81% hits; AID 652141, 2013; in the data active = inhibition above about 10%
* hit, by the source's call; . = no result given; + = active, no number. Rule as the data show it, unless noted: active = inhibition above about 27%; inactive = the rest.

SMILES | PrP UTR inh | GDH-TPI counter-1 | Yp Topo-I inh | PrPC surface inh | FBA Mtb inh | Mtb hypoxia rep | Mtb FBA confirm | GDH-TPI counter-2
Cc1ccc2[nH]c(=O)c3cc(C(=O)N(C)Cc4ccco4)sc3c2c1 | -18.5 | 18.7 | 30.7 | 6.5 | 51.3* | 4.2 | 186.5* | 135.3*
OCC1OC(n2cnc3c(Nc4ccccc4)ncnc32)C(O)C1O (stereo unspecified) | . | . | . | . | . | -4.8 | . | .
CCOc1cccc2cc(C(=O)NCc3ccccc3)c(=N)oc12 | -15.3 | 0.6 | 4.3 | . | 2.0 | 13.1 | . | .
CCSc1nc(-c2ccc(OC)cc2)cc(-c2ccccc2)c1C#N | . | 6.2 | 1.3 | -6.3 | 1.4 | -2.3 | . | .
CCc1cc(=O)oc2cc(OCC(=O)N3CCC(C(=O)O)CC3)ccc12 | -7.5 | 5.9 | 3.3 | 9.2 | 27.1* | . | 73.7* | 70.9*
c1ccc(Nc2ccc3ccccc3c2)cc1 | -55.4 | 1.0 | -12.8 | -2.2 | 33.4* | . | 145.3* | 97.5*
COc1cc(C=NN2C(C)CCCC2C)cc(OC)c1O (stereo unspecified) | . | . | . | . | . | 15.1 | . | .
Cc1ccc(-c2cc(C(=O)N3CCN(c4ccccc4O)CC3)c3ccccc3n2)o1 | -53.7 | 7.3 | 23.3 | -0.6 | 38.1* | 5.5 | 106.4* | 103.4*
CC(=O)Nc1ccc2c(CSc3nnc(N)s3)cc(=O)oc2c1 | -26.0 | 41.8* | 5.2 | -9.4 | 27.0* | 4.9 | 78.2* | 67.2*
CCCCn1c(=O)c(C=Nc2ccc(Cl)cc2)c(O)n(Cc2ccco2)c1=O | -4.9 | 11.2 | 20.1 | 12.8 | 1.6 | 8.2 | . | .
Cc1ccccc1N(C(=O)c1snc(C(N)=O)c1N)C(C)C(=O)NC1CCCCC1 (stereo unspecified) | -10.1 | 4.5 | 14.4 | -0.6 | 31.6* | . | 54.3* | 37.1*
Cc1ccccc1-n1c(O)c(/C=C/C=Nc2ccccc2)c(=O)[nH]c1=O | -10.1 | 18.4 | 0.7 | -8.3 | -15.8 | . | . | .
N#C/C(=C\c1ccc(O)c(O)c1)C(=O)N1CCCC1 | -14.0 | 7.2 | 4.1 | 6.1 | -9.3 | 11.7 | . | .
Cc1occc1C(=O)NN=C/C(Br)=C\c1ccccc1 | . | . | . | . | . | 1.1 | . | .
COCCN1CCn2c(nc3cc(NC(C)=O)ccc32)C1 | -9.0 | 3.3 | -9.9 | 8.0 | 29.5* | 10.5 | 6.7 | 4.3
CN1/C(=C/C(=O)COC(=O)CN2C(=O)C3CC=CCC3C2=O)C(C)(C)c2ccccc21 (stereo unspecified) | -8.0 | 29.7 | 37.9 | -5.8 | 5.5 | 8.0 | . | .
COc1cc2[nH]c3c(=O)n(CCN4CCOCC4)cnc3c2cc1OC | -2.9 | 7.7 | 4.4 | 4.9 | 59.6* | -5.7 | + | +
COCC1CCN(C(=O)c2cc(COc3cccc4cnccc34)on2)CC1 | -11.7 | 8.3 | 12.6 | -0.8 | 20.2 | 4.5 | . | .
Cc1cccc(NC(=O)COC(=O)CCc2ccc(S(=O)(=O)N3CCOCC3)cc2)c1C | -20.6 | 6.9 | 4.7 | 8.0 | 0.1 | 2.0 | . | .
CCOc1ccccc1-c1nc2c([nH]1)c(=O)n(C)c(=O)n2C | -21.1 | 16.8 | 10.8 | 1.5 | 39.2* | 3.8 | 94.1* | 82.1*
c1ccc(-c2nc3nc4ccccc4nc3n2CC2CCCO2)cc1 (stereo unspecified) | -37.1 | 33.7* | 12.9 | -31.2 | 83.6* | 8.7 | 95.9* | 71.6*
O=C(N/N=C/C=C/c1ccccc1)NC1CCCCC1 | -34.4 | 12.5 | 0.8 | 10.7 | 68.1* | . | 167.4* | 145.3*
COc1ccc(C2C(=C(O)c3ccc(C)cc3)C(=O)C(=O)N2C)cc1 (stereo unspecified) | . | . | . | . | . | 1.2 | . | .
O=C(C1CC=CC2CCN(Cc3ccc(Cl)c(Cl)c3)C(=O)C21)N1CCN(c2ccccc2)CC1 (stereo unspecified) | . | . | . | . | . | -3.5 | . | .
Cc1cccn2c(=O)c3cc(S(=O)(=O)c4ccccc4)c(=N)n(Cc4ccco4)c3nc12 | -25.3 | 6.3 | 1.2 | 0.2 | 21.5 | -5.0 | . | .
SMILES | PrP UTR inh | GDH-TPI counter-1 | Yp Topo-I inh | PrPC surface inh | FBA Mtb inh | Mtb hypoxia rep | Mtb FBA confirm | GDH-TPI counter-2
C[C@]12c3[nH]c4cc(-c5ccco5)ccc4c3CCN1C(=O)[C@@H](CC(=O)NCCN1CCOCC1)C[C@@H]2C(=O)N1CCOCC1 | -8.0 | 11.5 | 18.5 | -5.7 | 46.4* | -11.4 | + | +
COc1ccc(CNC(=O)COC(=O)c2ccc(OCc3c(C)noc3C)cc2)cc1OC | 1.3 | 3.4 | 2.0 | -0.7 | 1.6 | 8.2 | . | .
COc1ccc(CNC(=O)C2(C)Cc3c(-c4ccc(N(C)C)cc4)ccnc3O2)cc1OC (stereo unspecified) | . | 19.5 | 20.2 | 16.1 | 54.6* | . | 73.0* | 49.9*
Cc1[nH]nc2c1C(c1ccsc1)C1=C(CC(C)(C)CC1=O)N2 (stereo unspecified) | -13.8 | 23.0 | -2.1 | -1.4 | 55.4* | 2.8 | 51.3* | 38.5*
COc1ccc(C2C=C(C)Nc3ncnn32)cc1 (stereo unspecified) | -12.2 | 8.1 | 0.0 | -7.7 | 36.0* | 13.4 | 121.3* | 106.2*
COc1ccc(S(=O)(=O)N2CCOC23CCN(C(=O)c2c(F)cccc2Cl)CC3)cc1 | -14.5 | 1.7 | 25.0 | 5.5 | -0.4 | 3.3 | . | .
COc1ccc(O)c(C=NNC(=O)c2ccc(CSc3nc(C)cc(C)n3)cc2)c1 | . | . | . | . | . | 0.2 | . | .
CCOc1ccccc1-c1cncc(NC)n1 | . | 17.3 | -3.3 | 13.5 | 73.8* | . | 65.7* | 46.6*
C(=NN(c1ccccc1)c1ccccc1)c1ccc2c(c1)OCO2 | . | . | . | . | . | 3.6 | . | .
COCCNc1nc(SC)nc2sc3c(c12)CCN(C)C3 | -35.9 | -4.0 | -8.6 | -7.5 | 80.3* | 6.2 | 196.2* | 176.6*
O=[N+]([O-])c1ccc(C[n+]2c(-c3ccccc3)cc(-c3ccccc3)cc2-c2ccccc2)cc1 | 0.7 | -10.8 | 11.6 | -29.7 | 67.0* | . | + | +
O=C1c2ccccc2NC(c2ccc(F)cc2)N1Cc1ccccc1 (stereo unspecified) | -4.4 | 7.1 | -1.5 | 4.5 | 56.5* | 12.2 | 79.1* | 54.9*
O=C(NN=Cc1c(O)ccc2ccccc12)c1cccc(C(F)(F)F)c1 | . | . | . | . | . | 8.4 | . | .
C#CCOc1ccc(C2C3=C(CCCC3=O)N(CC(=O)O)C3=C2C(=O)CCC3)cc1Br | -17.6 | 2.9 | 0.6 | -9.4 | 90.7* | 3.8 | 153.3* | 130.7*
CC(=NNC(=O)c1cccc(S(=O)(=O)N2CCCC2)c1)c1ccncc1 | . | . | . | . | . | 1.0 | . | .
